Source: PubChem
BAZ2B block: BAZ2B (human) inhibition; hit rate 4.4% among 360,000; AlphaScreen BAZ2B-H3K14Ac peptide displacement; Q9UIF8; Potency, µM (titrated, usually from 114 µM), for the others: at the top dose activity change, negative = inhibition, actives largely listed as inhibitors; further: on the % scale 0 is the no-effect control and ±100 the full control effect; nearly all actives have a fitted effect of over 60% in size
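AlphaScreen displacement: compounds (up to 110uM) incubated 30 min at room temperature with a preformed 50 nM BAZ2B/50 nM biotinylated H3K14Ac peptide complex in PBS pH 7.4 with Tween-20. Donor and acceptor beads at 10 ug/mL final added, 20 min light-protected before reading.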
TDP1 block: inhibitors of human tyrosyl-DNA phosphodiesterase TDP1 | Q9NUW8 | Potency, µM (doses to about 130 µM), for the others: at the top dose activity change, negative = inhibition, most hits filed as inhibitors | recombinant TDP1, AlphaScreen DNA substrate cleavage | hit rate 0.28% among 350,000; further: on the % scale 0 is the no-effect control and ±100 the full control effect; nearly all actives have a fitted effect of over 40% in size
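Compounds were preincubated with Tdp1 (1 nM final) for 15 min at room temperature before substrate (15 nM final) started a 5 min reaction; beads (10 ug/ml final) were then added for 10 min before AlphaScreen detection.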
Sfp PPTase inh: Sfp phosphopantetheinyl transferase inhibition. Q9F4F7. Biochemical Sfp PPTase activity, qHTS. Potency, µM, for inactives: largest response in the series, negative = inhibition, hits mostly inhibitors. hit rate 3.5% among 310,000. AID 1490;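 further: the enzyme is Sfp with the accession as filed and its product quenches rhodamine fluorescence; 0% = enzyme reaction without inhibitor and -100% = no enzyme wells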
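Fluorescence-quenching assay: 15 nM Sfp-PPTase preincubated 15 min at room temperature with compound, then 5 uM rhodamine-CoA and 12.5 uM BHQ-2-labelled YbbR peptide added. Fluorescence (ex 525/em 598 nm) read at start and after 30 min; difference gives rate.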
G9a inh: inhibitors of human histone lysine methyltransferase G9a; AID 504332; Potency, µM (series often up to 102 µM), for the others: top-dose activity, negative = inhibition, most hits filed as inhibitors; hit rate 8.8% among 350,000; G9a H3K9 monomethylation, AlphaScreen, 2 h; Q96KQ7; further: on the % scale 0 is the no-effect control and ±100 the full control effect; nearly all actives have a fitted effect of over 75% in size
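Compounds were preincubated with 20 nM G9a for 15 min, after which biotinylated H3K9 peptide (500 nM) and SAM (20 uM) started a 2 h room-temperature reaction. Monomethylated product was quantified by antibody-based AlphaScreen chemiluminescence.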
HP1b chromo inh: HP1-beta chromodomain-methylated histone interaction inhibition; P83916; AlphaScreen HP1-beta / biotin-H3K9me3 peptide binding; Potency, µM (series often up to 114 µM), for the others: at the highest dose activity change, negative = inhibition, hits mostly inhibitors; hit rate 0.56% among 390,000; further: nearly all actives have a fitted effect of over 70% in size
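HP1-beta protein (50 nM final) preincubated 30 min at room temperature with biotinylated H3(1-18)K9me3 peptide (50 nM) in PBS pH 7.4, 0.01% Tween-20, then compound added for 30 min. AlphaScreen streptavidin donor/nickel chelate acceptor beads (10 ug/mL final), 30 min dark, luminescence read.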
JMJD2A Tudor inh: inhibitors of human JMJD2A Tudor domain; AlphaScreen JMJD2A-Tudor / H3K4me3 peptide binding; Potency, µM (top dose mostly 114 µM), for the others: at the highest dose activity change, negative = inhibition, hits mostly inhibitors; hit rate 4.4% among 390,000; AID 504339; further: on the % scale 0 is the no-effect control and ±100 the full control effect; nearly all actives have a fitted effect of over 50% in size
Target sequence (O75164 whole entry, looked up, the tested form may be a part): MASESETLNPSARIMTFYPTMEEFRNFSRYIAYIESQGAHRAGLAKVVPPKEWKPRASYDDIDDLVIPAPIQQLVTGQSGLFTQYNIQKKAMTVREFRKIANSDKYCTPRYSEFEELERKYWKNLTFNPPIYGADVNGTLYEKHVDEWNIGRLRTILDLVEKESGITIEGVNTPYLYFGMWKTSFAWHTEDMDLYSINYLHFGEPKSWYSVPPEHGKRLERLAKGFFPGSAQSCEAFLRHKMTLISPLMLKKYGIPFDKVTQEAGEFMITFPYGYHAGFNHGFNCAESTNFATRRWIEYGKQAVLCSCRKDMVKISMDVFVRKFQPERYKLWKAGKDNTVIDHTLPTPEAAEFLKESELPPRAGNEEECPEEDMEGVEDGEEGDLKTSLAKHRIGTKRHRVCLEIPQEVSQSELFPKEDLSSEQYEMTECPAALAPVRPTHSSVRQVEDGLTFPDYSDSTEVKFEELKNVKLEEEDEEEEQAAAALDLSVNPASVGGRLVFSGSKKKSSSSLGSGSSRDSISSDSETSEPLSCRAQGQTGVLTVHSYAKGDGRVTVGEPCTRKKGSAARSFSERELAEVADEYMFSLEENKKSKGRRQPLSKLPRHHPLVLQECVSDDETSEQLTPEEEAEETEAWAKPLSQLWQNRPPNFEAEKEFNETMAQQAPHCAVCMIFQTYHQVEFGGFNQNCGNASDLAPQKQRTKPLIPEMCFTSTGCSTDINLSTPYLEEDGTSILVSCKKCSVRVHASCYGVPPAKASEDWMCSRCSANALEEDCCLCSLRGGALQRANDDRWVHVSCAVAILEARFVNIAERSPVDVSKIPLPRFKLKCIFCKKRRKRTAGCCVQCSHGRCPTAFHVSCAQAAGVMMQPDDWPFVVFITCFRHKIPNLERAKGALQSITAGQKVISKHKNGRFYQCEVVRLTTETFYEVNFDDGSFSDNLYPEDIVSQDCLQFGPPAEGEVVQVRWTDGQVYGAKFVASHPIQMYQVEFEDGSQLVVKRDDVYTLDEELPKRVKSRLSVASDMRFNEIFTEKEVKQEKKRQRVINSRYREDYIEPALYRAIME
* = called active by the depositor; [ ] = remark or other dose. An excerpt weighted towards active compounds, which were near 12% of everything screened. The call rests on the fitted dose curve; in most records, active means well fitted curve in the direction sought with a large enough effect; inconclusive means small, poorly fitted or top-dose-only effect, or another doubt; inactive means no such curve, though single readings can be large; an effect the other way counts as inactive or inconclusive. Potency means the concentration at half of the fitted maximal effect.

For COc1ccc(CCNC(=O)CCn2c(=O)c3ccccc3n(CC(=O)Nc3ccc(C)cc3C)c2=O)cc1OC the results were BAZ2B block 20%, TDP1 block 2%, G9a inh 22%[59 µM], HP1b chromo inh 52% and JMJD2A Tudor inh -27%.
Cc1ccnc(Nc2nc(-c3ccc(O)cc3O)cs2)c1 was read as BAZ2B block 50µM*, Sfp PPTase inh 40µM*, G9a inh 79µM*, HP1b chromo inh -10% and JMJD2A Tudor inh inconclusive.
For O=C(c1ccc2c(c1)N(Cc1cccc(Cl)c1)C(=O)c1ccccc1S2=O)N1CCC(Cc2ccccc2)CC1 (centres undefined) the results were BAZ2B block 0%, TDP1 block 6%, G9a inh inconclusive, HP1b chromo inh 35% and JMJD2A Tudor inh -24%.
`Oc1ccccc1N=Cc1ccc[nH]1` gave BAZ2B block inconclusive, TDP1 block 2%, Sfp PPTase inh 25µM*, G9a inh -11%[12.7 µM], HP1b chromo inh 31% and JMJD2A Tudor inh -10%.
CCOc1ccc(NC(=O)c2ccc(NCC(=O)N3CCCCCC3)cc2)cc1 was read as BAZ2B block 0%, TDP1 block 9%, Sfp PPTase inh 14%, G9a inh 25µM*, HP1b chromo inh 48% and JMJD2A Tudor inh -8%.
For CCOC(=O)c1ccc(NC(=O)C(C)N(c2ccc(OCC)cc2)S(C)(=O)=O)cc1 (centres undefined) the results were BAZ2B block -2%, G9a inh inconclusive, HP1b chromo inh 17% and JMJD2A Tudor inh -11%.
For CCOc1ccc(CCNC(=O)CCCc2nnc3n(CC(C)C)c(=O)c4sccc4n23)cc1 the results were BAZ2B block -3%, TDP1 block 8%, G9a inh 2%[59 µM], HP1b chromo inh 34% and JMJD2A Tudor inh 3%.
Screening CCOC(=O)c1cc(S(=O)(=O)N2CCN(c3cccc(C)c3)C(C)C2)[nH]n1 (centres undefined) returned BAZ2B block inconclusive, TDP1 block 2%, G9a inh 14µM*, HP1b chromo inh 2%[57 µM] and JMJD2A Tudor inh inconclusive.
For O=C(CSc1nc(=O)[nH]c2c1CCCC2)NCc1ccc(F)cc1 the results were BAZ2B block 0%, TDP1 block 3%, G9a inh 3%[59 µM], HP1b chromo inh 28% and JMJD2A Tudor inh -3%.
Screening Cc1c(Cl)cccc1NC(=S)Nc1ccc2[nH]c(=O)[nH]c2c1 returned BAZ2B block -24%, Sfp PPTase inh 56µM*, G9a inh 15%[12.7 µM], HP1b chromo inh -12% and JMJD2A Tudor inh 5%[11.4 µM].
Screening O=C(CSc1nnc(COc2ccccc2)o1)Nc1cc(C(F)(F)F)ccc1Cl returned BAZ2B block 15%, G9a inh inconclusive, HP1b chromo inh 47% and JMJD2A Tudor inh 12%.
For Cc1c(/C(O)=C2/C(=O)C(=O)N(Cc3cccnc3)C2c2ccccn2)cnn1-c1ccccc1 (centres undefined) the results were BAZ2B block 50µM*, TDP1 block 0%, Sfp PPTase inh 1%, G9a inh 32µM*, HP1b chromo inh 7% and JMJD2A Tudor inh inconclusive.
For O=c1[nH]cc(S(=O)(=O)N2CCOCC2)c(=O)[nH]1 the results were BAZ2B block 11%, TDP1 block -8%, G9a inh 4%, HP1b chromo inh 43% and JMJD2A Tudor inh -12%.
Screening Cc1nn(CC(=O)NCCCN2CCCC2)c(=O)c2nn(-c3ccccc3)c(C)c12 returned BAZ2B block -11%, TDP1 block 1%, Sfp PPTase inh 8%, G9a inh inconclusive, HP1b chromo inh 59% and JMJD2A Tudor inh -7%.
`C#CCn1c(=NC(=O)CN2C(=O)CCC2=O)sc2cccc(OC)c21` gave BAZ2B block 0%, TDP1 block 4%, Sfp PPTase inh 25%, G9a inh 2%, HP1b chromo inh 38% and JMJD2A Tudor inh 3%.
`Cc1nc2ccccc2cc1C(=O)NCc1ccc(F)cc1` gave BAZ2B block -1%, TDP1 block 5%, Sfp PPTase inh 16%, G9a inh 20%[0.0925 µM], HP1b chromo inh 39% and JMJD2A Tudor inh 0%.
CCC(=O)Nc1cccc(-c2nnc(SCC(=O)c3ccccc3)n2C)c1 was read as TDP1 block -2%, Sfp PPTase inh 79µM*, G9a inh inconclusive, HP1b chromo inh inconclusive and JMJD2A Tudor inh 40µM*.
`CCN(CCCNC(=O)CSc1cc(=O)n(CC)c2ccccc12)c1ccccc1` gave BAZ2B block inconclusive, TDP1 block 7%, G9a inh inconclusive, HP1b chromo inh inconclusive and JMJD2A Tudor inh 50µM*.
`O=C1ON=C(c2ccccc2)/C1=C/c1ccc(OS(=O)(=O)c2ccccc2)cc1` gave BAZ2B block 50µM*, TDP1 block 3%, Sfp PPTase inh -27%, G9a inh 8.9µM*, HP1b chromo inh inconclusive and JMJD2A Tudor inh 79µM*.
Cn1c(N)c(C(=O)CSc2nn(-c3ccccc3)c(=S)s2)c(=O)n(C)c1=O was read as BAZ2B block 0%, TDP1 block -11%, G9a inh 50µM*, HP1b chromo inh 11% and JMJD2A Tudor inh -21%.
Screening CCOC(=O)C1CCN(C(=O)COC(=O)c2c(C)c(CC)nc3ccccc23)CC1 returned TDP1 block 0%, HP1b chromo inh 16% and JMJD2A Tudor inh -20%.
`Cc1ccc2c(c1)cc(CN(Cc1cccs1)C(=O)c1ccco1)c1nnnn12` gave BAZ2B block 1%, TDP1 block 5%, Sfp PPTase inh 2%, G9a inh 10%[59 µM], HP1b chromo inh inconclusive and JMJD2A Tudor inh 28µM*.
Cc1cccc(C)c1NC(=O)CN1C(=O)c2cccc3cccc1c23 was read as BAZ2B block 2%, TDP1 block 2%, G9a inh 3%[59 µM], HP1b chromo inh 12% and JMJD2A Tudor inh -7%.
`COC(=O)/C=C1\OC(c2ccccc2)=CC1=O` gave BAZ2B block inconclusive, TDP1 block -3%, Sfp PPTase inh 20µM* and G9a inh 4µM*.
For COc1ccc(-c2cc(C(=O)OCC(=O)c3c(N)n(C)c(=O)n(C)c3=O)c3ccccc3n2)cc1 the results were BAZ2B block -14%, TDP1 block 1%, Sfp PPTase inh 10%, G9a inh 8%, HP1b chromo inh 56% and JMJD2A Tudor inh 13%.
CS/C(N)=N/N=C/c1cc(Br)cc(Br)c1O was read as BAZ2B block 13µM*, TDP1 block 6%, Sfp PPTase inh 13%, G9a inh 70%[59 µM], HP1b chromo inh 35% and JMJD2A Tudor inh -29%.
O=c1c2cc(Cl)ccc2nc(-c2ccccc2)n1O was read as BAZ2B block 79µM*, TDP1 block 6%, Sfp PPTase inh 11%, G9a inh -29%, HP1b chromo inh -1% and JMJD2A Tudor inh inconclusive.
